The source of these data is PubChem BioAssay (NCATS).

Results filed as inconclusive are left out. Active and inactive are the calls of the source. The call rests on the fitted dose curve.

Sequence of Peroxisome proliferator-activated receptor delta (Homo sapiens) (Q03181 whole entry, looked up): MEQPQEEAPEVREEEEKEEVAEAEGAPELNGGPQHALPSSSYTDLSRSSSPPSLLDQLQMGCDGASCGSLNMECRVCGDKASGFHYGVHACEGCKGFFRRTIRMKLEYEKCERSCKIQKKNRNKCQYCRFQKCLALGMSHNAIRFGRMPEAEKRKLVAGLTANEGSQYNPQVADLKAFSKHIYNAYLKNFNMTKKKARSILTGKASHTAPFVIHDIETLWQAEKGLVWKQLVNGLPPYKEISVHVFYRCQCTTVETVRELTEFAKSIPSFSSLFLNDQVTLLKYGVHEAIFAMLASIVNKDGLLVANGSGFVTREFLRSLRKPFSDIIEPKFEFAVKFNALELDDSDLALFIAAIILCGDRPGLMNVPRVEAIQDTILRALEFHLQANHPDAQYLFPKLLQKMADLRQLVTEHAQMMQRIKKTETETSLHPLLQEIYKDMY

The target in this experiment is Peroxisome proliferator-activated receptor delta (Homo sapiens) (UniProt Q03181). Briefly: qHTS assay for small molecule agonists of peroxisome proliferator-activated receptor delta signaling (AID 588534). The following applies: HEK293T PPARdelta-UAS-bla, beta-lactamase ratio, 18 h; series mostly up to 76.7 µM. An outline of the steps:
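Agonist-mode qHTS; reporter cells, 5 hrs 37 C pre-incubation; compound titration, 18 hrs 37 C; CCF4 dye, 2 hrs RT; fluorescence read. EC50/efficacy via Hill fit.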
(In general: In qHTS, concentration-response curves come from the screen itself.)
In the case of `O=[N+]([O-])c1c(Cl)cc(Cl)cc1Cl`, the result was inactive.

For `CC1(C)C(=O)N(Br)C(=O)N1Cl`, the result was inactive.

For `CC(C)(C)OCC1CO1` (stereo not given), the outcome was inactive.

With `Nc1nc(N)nc(-c2ccccc2)n1`, the outcome was inactive.

Take `COC(OC)(C(=O)c1ccccc1)c1ccccc1`: the outcome was inactive.

In the case of `CC1=CC(=O)CC(C)(C)C1`, the outcome was inactive.

As to `CC(=O)Nc1ccccc1C`, the result was inactive.

As to `BrC(Br)C(Br)Br`, the outcome was inactive.

As for `CC1CCCO1` (stereo not given), the outcome was inactive.

Regarding `ClCCCl`, the result was inactive.
